Results from PubChem BioAssay AID1159580 (chemical genetic matrix, 2015).
Where “and” joins values, the source holds several entries; their conditions need not be identical. Identical values can stand only once. The whole screen tested about 5,500 compounds, of which about 2,000 (36%) were called active. Inconclusive results (about 18%) are left out. Cut-off read from the data, not from the text of the source: active = normalized growth mostly below about 0.91 (no sharp cut-off); inconclusive = no clear call, values can overlap the other calls; inactive = mostly above about 0.92. The list shows a part of the results.

Assay: chemical genetic growth profiling, strain panel (AID 1159580);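 note: tested at 20 µM; growth read once vehicle control cultures reached saturation at 30 °C; 1 = growth at the plate median or of vehicle wells; lower values mean less growth of the strain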
Conditions: S. cerevisiae deletion strains, growth OD

Measured: normalized growth

COC1=CC(=O)C[C@@H](C)[C@]12Oc1c(Cl)c(OC)cc(OC)c1C2=O
inactive: locus YAL013W, strain DEP1, active compounds read low 1.02 | locus YAL021C, strain ccr4, active compounds read low 1.01 | locus YAL026C, strain drs2, active compounds read low 0.989 | locus YAL030W, strain snc1, active compounds read low 0.988 | locus YBL061C, strain skt5, active compounds read low 0.972 | locus YBR009C, strain hhf1, active compounds read low 0.937 | locus YBR021W, strain FUR4, active compounds read low 1 | locus YBR023C, strain chs3, active compounds read low 0.978 | locus YBR171W, strain sec66, active compounds read low 0.961 | locus YBR229C, strain ROT2, active compounds read low 0.954 | locus YBR231C, strain swc5, active compounds read low 1 | locus YBR279W, strain paf1, active compounds read low 0.987 | locus YCL011C, strain gbp2, active compounds read low 0.963 | locus YCL016C, strain dcc1, active compounds read low 0.958 | locus YCL029C, strain bik1, active compounds read low 0.987 | locus YCL061C, strain MRC1, active compounds read low 1 | locus YCL069W, strain vba3, active compounds read low 0.979 | locus YCR088W, strain abp1, active compounds read low 0.979 | locus YDL005C, strain med2, active compounds read low 0.996 | locus YDL035C, strain GPR1, active compounds read low 0.95 | locus YDL040C, strain nat1, active compounds read low 0.995 | locus YDL074C, strain BRE1, active compounds read low 1.02 | locus YDL101C, strain DUN1, active compounds read low 1 | locus YDL134C, strain PPH21, active compounds read low 0.97 | locus YDL185W, strain tfp1, active compounds read low 0.972 | locus YDL192W, strain arf1, active compounds read low 0.988 | locus YDR001C, strain nth1, active compounds read low 0.982 | locus YDR069C, strain doa4, active compounds read low 0.991 | locus YDR101C, strain arx1, active compounds read low 0.992 | locus YDR137W, strain rgp1, active compounds read low 0.954 | locus YDR150W, strain NUM1, active compounds read low 0.996 | locus YDR159W, strain sac3, active compounds read low 1.02 | locus YDR162C, strain NBP2, active compounds read low 0.932 | locus YDR195W, strain ref2 1.03 | locus YDR297W, strain sur2, active compounds read low 1 | locus YDR318W, strain mcm21, active compounds read low 0.988 | locus YDR334W, strain swr1, active compounds read low 0.993 | locus YDR335W, strain msn5, active compounds read low 0.986 | locus YDR388W, active compounds read low 1 | locus YDR392W, strain spt3, active compounds read low 0.907 | locus YDR502C, strain sam2, active compounds read low 0.999 | locus YEL003W, strain gim4, active compounds read low 0.986 | locus YEL037C, strain rad23, active compounds read low 0.984 | locus YEL061C, strain CIN8 (second series), active compounds read low 0.977 | locus YEL061C, strain CIN8, active compounds read low 0.996 | locus YER015W, strain faa2, active compounds read low 0.971 | locus YER016W, strain bim1, active compounds read low 0.971 | locus YER110C, active compounds read low 0.989 | locus YER111C, strain swi4, active compounds read low 0.979 | locus YER155C, strain BEM2 (second series), active compounds read low 1.01 | locus YER155C, strain BEM2, active compounds read low 1.01 | locus YER167W, strain BCK2, active compounds read low 0.981 | locus YFR010W, strain ubp6, active compounds read low 0.987 | locus YGL078C, strain dbp3, active compounds read low 0.987 | locus YGL086W, strain mad1, active compounds read low 0.994 | locus YGL167C, strain pmr1, active compounds read low 0.97 | locus YGL173C, strain kem1, active compounds read low 0.984 | locus YGL227W, strain vid30, active compounds read low 0.978 | locus YGL240W, strain doc1, active compounds read low 1.01 | locus YGL248W, strain PDE1, active compounds read low 1.01 | locus YGL253W, strain hxk2, active compounds read low 0.994 | locus YGR078C, strain PAC10, active compounds read low 1.01 | locus YGR135W, strain pre9, active compounds read low 1.01 | locus YGR229C, strain SMI1, active compounds read low 0.978 | locus YGR252W, strain gcn5, active compounds read low 0.992 | locus YHR013C, strain ard1, active compounds read low 0.975 | locus YHR027C, strain rpn1, active compounds read low 0.975 | locus YHR030C, strain SLT2, active compounds read low 0.988 and 1.01 | locus YHR079C, strain IRE1 (second series), active compounds read low 0.995 | locus YHR079C, strain IRE1, active compounds read low 1.01 | locus YHR094C, strain hxt1, active compounds read low 0.988 | locus YHR129C, strain ARP1, active compounds read low 0.996 | locus YHR142W, strain chs7, active compounds read low 0.934 | locus YHR200W, strain rpn10, active compounds read low 0.983 | locus YIL066C, strain RNR3, active compounds read low 0.937 | locus YIL073C, strain SPO22, active compounds read low 0.997 | locus YIL125W, strain kgd1, active compounds read low 0.986 | locus YIR030C, strain dcg1, active compounds read low 1.01 | locus YJL092W, strain hpr5, active compounds read low 0.987 | locus YJL095W, strain BCK1 (second series), active compounds read low 0.977 | locus YJL095W, strain BCK1, active compounds read low 1.06 and 1.01 | locus YJL115W, strain asf1, active compounds read low 0.981 | locus YJL129C, strain trk1, active compounds read low 0.964 | locus YJL134W, strain LCB3, active compounds read low 0.987 | locus YJL154C, strain vps35, active compounds read low 0.983 | locus YJL164C, strain tpk1, active compounds read low 0.964 | locus YJL166W, strain qcr8, active compounds read low 1 | locus YJL168C, strain set2, active compounds read low 0.989 | locus YJL187C, strain SWE1 (second series), active compounds read low 1.03 | locus YJL187C, strain SWE1, active compounds read low 0.983 | locus YJR043C, strain POL32, active compounds read low 0.964 | locus YJR066W, strain TOR1, active compounds read low 0.969
